The text below walks through data of PubChem BioAssay.

Activity calls are given as the source filed them. Unless noted, the rule behind the calls is not given here.

For assay [1], the system named is Wnt5a (protein binding on small-molecule microarray). The experiment in a line: small molecules binding Wnt5a protein – biophysical, small-molecule microarray, 635/667 nm fluorescence, primary screen (AID 1142).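 Note: fluorescence read at 667 nm with signal to noise per printed feature.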 The following applies: 635 nm fluorescence, higher = more signal.
Assay [2] is described as follows: ATP-based viability of Huh7 replicon cells – cell-based, CellTiter-Glo luminescence, basal, 48 h, cytotoxicity control for HCV replication inhibitor project, primary screen (AID 1143).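 Note: Huh7 hepatoma cells carrying a hepatitis C replication reporter with no stimulus; test concentration not given here.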 The settings on record: higher = more signal, called active from +8 up or from −8 down.
A short description of assay [3]: Pseudomonas biofilm growth suppression – PAO1 strain, BacTiter-Glo luminescence, LB-PBS, primary screen (AID 1144). The following applies: P. aeruginosa PAO1 biofilm, 12 h, higher = more signal.
A short description of assay [4]: basal CRE-LacZ reporter activity in PC12 – cell-based, unstimulated, primary screen (AID 1145). The following applies: no forskolin, luminescence, 4.5 h, higher = more signal, called active from +8 up or from −8 down.
A short description of assay [5]: forskolin-driven CRE-LacZ activity in PC12 – cell-based, CRE-LacZ reporter, forskolin-stimulated, primary screen (AID 1146).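 Note: PC12 cells with 6xCRE LacZ reporter stimulated by forskolin 10 µM; beta-galactosidase reporter signal reflecting CREB driven transcription.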 The following applies: luminescence, 4.5 h, higher = more signal, called active from +8 up or from −8 down.
The target in assay [6] is Streptavidin (Streptomyces avidinii) (UniProt P22629). The experiment in a line: compounds binding control protein streptavidin – biophysical, small-molecule microarray, 635/667 nm fluorescence, artefact control for SMM compound annotation, primary screen (AID 1147).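 Note: signal reflects streptavidin binding to arrayed compounds as a control protein.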 The settings on record: higher = more signal.
A short description of assay [7]: probe aInhba binding on compound microarray – biochemical, small-molecule microarray, 635/667 nm fluorescence, primary screen (AID 1148).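 Note: score merges 667nm spot fluorescence with signal-to-noise for antibody binding to printed compounds.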 The settings on record: higher = more signal.
In assay [8] the target is Torsin-1A (Homo sapiens) (UniProt O14656). The experiment in a line: TOR1A wild-type binding on microarray – cell lysate, small-molecule microarray, lysate, 635/667 nm, primary screen (AID 1149). The following applies: COS7 hTOR1A-WT lysate, 635 nm fluorescence, higher = more signal.
Assay [9] has the same target. The experiment in a line: torsin A mutant lysate binding on microarrays – cell lysate, small-molecule microarray, COS7 lysate, 635/667 nm fluorescence, primary screen (AID 1150).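 Note: score pools 667 nm emission and signal to noise measuring lysate protein binding.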 The following applies: COS7 hTOR1A mutant lysate, 635 nm fluorescence, higher = more signal.
For assay [10], the system named is Sonic hedgehog protein (Shh). The experiment in a line: Sonic hedgehog microarray binding compounds – biochemical, small-molecule microarray, 635/667 nm fluorescence, primary screen (AID 1151).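 Note: Shh protein binding to compounds spotted on small-molecule microarray slides; score combines spot fluorescence intensity with signal-to-noise across triplicate slides.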 The settings on record: 635 nm fluorescence, higher = more signal.
A short description of assay [11]: optical density shifts of acrAB sulA E. coli – strain DRC41, OD650, 48 h, E. coli filamentation inducer project, primary screen (AID 1152).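 Note: E. coli MC1000 strain DRC41 lacking acrAB efflux pump and sulA.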 The settings on record: higher = more signal, called active from +8 up or from −8 down.
Assay [12] in a line: probe aLefty1 binding on compound microarray – biochemical, small-molecule microarray, 635/667 nm fluorescence, primary screen (AID 1153).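 Note: score merges spot fluorescence with signal-to-noise ratio from the scanned slide images.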 The following applies: higher = more signal.
Assay [13] is described as follows: plasmodial surface anion channel blockers, osmotic lysis – cell-based, P. falciparum Indochina, OD700, 1 h, primary screen (AID 1154). The settings on record: P. falciparum Indochina infected RBC osmotic lysis, higher = more signal, called active from +8 up or from −8 down.
Assay [14] can be described thus: plasmodial surface anion channel blockers, osmotic lysis – cell-based, P. falciparum Indochina, OD700, 2 h, primary screen (AID 1155).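 Note: lysis reports solute entry through the parasite surface anion channel PSAC.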 The settings on record: P. falciparum Indochina infected erythrocytes, higher = more signal, called active from +8 up or from −8 down.
Assay [15] is described as follows: changes in parasitized red cell lysis, either direction – P. falciparum Indochina, OD700, 3 h, PSAC antagonist project, primary screen (AID 1156). The settings on record: P. falciparum-infected erythrocytes, osmotic lysis, higher = more signal, called active from +8 up or from −8 down.
A short description of assay [16]: plasmodial surface anion channel blockers, osmotic lysis – cell-based, P. falciparum Indochina, OD700, 18 h, primary screen (AID 1157). The following applies: P. falciparum Indochina infected erythrocytes, osmotic lysis OD700, 18 h; higher = more signal, called active from +8 up or from −8 down.
A short description of assay [17]: S6 kinase pathway phospho-S6 level changes – cell-based, A549, cytoblot, luminescence, serum-stimulated, primary screen (AID 1158).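 Note: serum-stimulated A549 lung adenocarcinoma cells; signal is phosphorylated S6 detected by cytoblot immunostaining with HRP secondary.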 The settings on record: 5 h, higher = more signal.
Assay [18] addresses NADPH oxidase 2 (Homo sapiens) (UniProt P04839). Nature of the assay: compounds shifting NOX2 Amplex Red fluorescence – cell-based, HEK293-NOX2, PMA-stimulated, NOX inhibitor project, primary screen (AID 1159). Note: test concentration not given here. The following applies: 45 min, higher = more signal, called active from +8 up or from −8 down.
Assay [19] deals with NADPH oxidase 4 (Homo sapiens) (UniProt Q9NPH5). The experiment in a line: compounds shifting NOX4 Amplex Red fluorescence – cell-based, HEK293-NOX4, tetracycline-induced, NOX inhibitor project, primary screen (AID 1160). The settings on record: HEK293-NOX4, Amplex Red H2O2 fluorescence, 45 min; higher = more signal, called active from +8 up or from −8 down.
In assay [20] the target is NADPH oxidase 5 (Homo sapiens) (UniProt Q96PH1). The experiment in a line: compounds shifting NOX5 Amplex Red fluorescence – cell-based, HEK293-NOX5, NOX inhibitor project, primary screen (AID 1161). The following applies: HEK293-NOX5, ionomycin, 45 min, higher = more signal.
Chain of NADPH oxidase 5 (Homo sapiens) (Q96PH1 whole entry, looked up): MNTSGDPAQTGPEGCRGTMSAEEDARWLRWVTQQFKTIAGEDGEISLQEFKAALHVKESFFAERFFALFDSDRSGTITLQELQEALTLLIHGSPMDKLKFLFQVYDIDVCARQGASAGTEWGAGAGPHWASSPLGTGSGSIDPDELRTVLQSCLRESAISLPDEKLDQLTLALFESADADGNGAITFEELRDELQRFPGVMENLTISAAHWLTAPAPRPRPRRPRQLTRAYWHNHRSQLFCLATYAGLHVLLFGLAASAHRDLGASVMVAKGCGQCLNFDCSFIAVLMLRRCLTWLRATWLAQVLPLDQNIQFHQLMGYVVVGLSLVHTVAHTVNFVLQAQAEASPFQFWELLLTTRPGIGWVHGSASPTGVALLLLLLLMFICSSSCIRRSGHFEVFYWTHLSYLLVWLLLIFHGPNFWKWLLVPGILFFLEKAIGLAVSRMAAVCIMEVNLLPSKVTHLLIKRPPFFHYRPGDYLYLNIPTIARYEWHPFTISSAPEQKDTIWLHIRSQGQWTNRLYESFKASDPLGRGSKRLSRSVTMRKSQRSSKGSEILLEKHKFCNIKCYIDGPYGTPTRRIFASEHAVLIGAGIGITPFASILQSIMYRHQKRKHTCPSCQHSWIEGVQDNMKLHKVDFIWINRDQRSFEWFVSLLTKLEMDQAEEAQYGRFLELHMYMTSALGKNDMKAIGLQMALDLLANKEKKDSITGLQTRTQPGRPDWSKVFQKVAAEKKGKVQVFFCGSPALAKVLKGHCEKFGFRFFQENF

Chain of NADPH oxidase 2 (Homo sapiens) (P04839 whole entry, looked up): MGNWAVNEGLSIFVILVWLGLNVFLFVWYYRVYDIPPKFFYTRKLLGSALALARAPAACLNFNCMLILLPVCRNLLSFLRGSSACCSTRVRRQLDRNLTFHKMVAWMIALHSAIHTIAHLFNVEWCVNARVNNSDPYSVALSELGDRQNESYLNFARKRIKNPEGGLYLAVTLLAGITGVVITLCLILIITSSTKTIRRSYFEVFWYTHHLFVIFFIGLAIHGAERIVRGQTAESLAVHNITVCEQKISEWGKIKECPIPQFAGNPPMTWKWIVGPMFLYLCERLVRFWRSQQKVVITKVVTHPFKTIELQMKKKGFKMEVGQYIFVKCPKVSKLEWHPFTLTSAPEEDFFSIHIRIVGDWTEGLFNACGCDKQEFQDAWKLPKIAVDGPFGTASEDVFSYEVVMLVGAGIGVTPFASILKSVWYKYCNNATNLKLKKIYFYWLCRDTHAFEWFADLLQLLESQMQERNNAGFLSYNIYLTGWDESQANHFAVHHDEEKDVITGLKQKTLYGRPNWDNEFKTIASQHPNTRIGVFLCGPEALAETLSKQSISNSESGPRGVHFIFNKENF
Chain of Streptavidin (Streptomyces avidinii) (P22629 whole entry, looked up): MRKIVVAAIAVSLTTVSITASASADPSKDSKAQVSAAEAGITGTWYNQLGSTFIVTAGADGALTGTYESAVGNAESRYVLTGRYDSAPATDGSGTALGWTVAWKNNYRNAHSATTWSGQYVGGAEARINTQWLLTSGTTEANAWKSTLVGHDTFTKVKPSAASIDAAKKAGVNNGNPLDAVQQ
Chain of Torsin-1A (Homo sapiens) (O14656 whole entry, looked up): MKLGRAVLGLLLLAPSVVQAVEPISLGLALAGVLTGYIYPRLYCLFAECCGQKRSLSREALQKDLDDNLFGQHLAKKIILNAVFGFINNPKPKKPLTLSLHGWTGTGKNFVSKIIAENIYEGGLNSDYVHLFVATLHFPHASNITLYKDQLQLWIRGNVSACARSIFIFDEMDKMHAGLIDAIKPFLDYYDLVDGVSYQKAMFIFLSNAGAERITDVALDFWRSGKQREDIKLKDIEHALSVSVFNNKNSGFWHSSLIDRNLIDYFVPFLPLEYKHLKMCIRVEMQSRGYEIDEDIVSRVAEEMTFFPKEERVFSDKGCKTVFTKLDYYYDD
Chain of NADPH oxidase 4 (Homo sapiens) (Q9NPH5 whole entry, looked up): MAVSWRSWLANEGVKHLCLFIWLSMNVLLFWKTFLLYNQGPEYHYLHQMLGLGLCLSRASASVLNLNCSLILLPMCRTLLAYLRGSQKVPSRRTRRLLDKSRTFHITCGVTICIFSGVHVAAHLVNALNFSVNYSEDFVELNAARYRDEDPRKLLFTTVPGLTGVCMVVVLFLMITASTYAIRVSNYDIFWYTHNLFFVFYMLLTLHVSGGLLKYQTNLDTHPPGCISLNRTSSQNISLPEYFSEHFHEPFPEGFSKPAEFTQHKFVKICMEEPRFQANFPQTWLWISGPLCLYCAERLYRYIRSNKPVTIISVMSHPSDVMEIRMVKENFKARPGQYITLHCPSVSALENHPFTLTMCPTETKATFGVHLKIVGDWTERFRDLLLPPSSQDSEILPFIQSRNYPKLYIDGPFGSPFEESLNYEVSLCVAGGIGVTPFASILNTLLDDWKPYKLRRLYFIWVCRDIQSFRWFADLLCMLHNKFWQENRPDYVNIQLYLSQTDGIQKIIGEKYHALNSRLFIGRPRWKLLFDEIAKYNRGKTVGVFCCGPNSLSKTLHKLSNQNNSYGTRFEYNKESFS

As for `COC(=O)C1=CC(c2ccc(CO)cc2)=CC(C2CC2)N(Cc2cc3c(cc2Br)OCO3)C=C1C(=O)OC` (stereo not given), the composite z-score in [1] was found to be 0.92; in assay [6], 1.52; in [7] it was 0.225; with Torsin-1A (Homo sapiens) [8], 0.312; in the assay with Torsin-1A (Homo sapiens) [9], 0.832; in assay [10], 1.21. In addition, the composite z-score in assay [12] is 0.3. In addition, the z-score in assay [2] was -3.35 (inactive); in assay [3], 0.754 (inactive); in [4], -0.904 (inactive); in assay [5] it was -0.5 (inactive); in [11], -0.938 (inactive); in assay [13], 10.6 (active). Also, the z-score in assay [14] is 0.856 (inactive); in [15], 0.954 (inactive); in assay [16] it was 0.572 (inactive); in [17] it was -0.625; in assay [18] it was -0.853 (inactive); in assay [19] it was -0.385 (inactive). In addition, in assay [20], the z-score amounted to 0.857.

For `COC(=O)[C@H](Cc1ccccc1)N1CC(C)(OC)O[C@@H](Cc2ccccc2)[C@H]1/C=C/C1CC1` (stereo not given in full), the composite z-score in assay [1] was -0.0712; in assay [6], 0.0404; in assay [7] it was -0.0762; in the assay with Torsin-1A (Homo sapiens) [8], 0.256; in the assay with Torsin-1A (Homo sapiens) [9], 0.269; in [10], 0.0034. In assay [12], this compound had a composite z-score of -0.147. The z-score was -0.628 (inactive) in assay [2]; 0.664 (inactive) in [3]; 4.13 (inactive) in [4]; 1.12 (inactive) in assay [5]; 0.286 (inactive) in assay [11]; 1.92 (inactive) in assay [13]. Further, the z-score in [14] is 0.0937 (inactive); in assay [15] it was -0.774 (inactive); in [16], 0.281 (inactive); in assay [17], -0.105; in [18], -4.36 (inactive); in [19] it was -0.147 (inactive). Moreover, the z-score in assay [20] is -0.141.

`O=C1OCC=C[C@H]2OC34C=CCN(Cn5nnc6ccccc65)C(=O)[C@H]3N(CCO)C(=O)[C@@H]4[C@@H]12` (stereo not given in full): the composite z-score was -0.26 in assay [1]; -1.02 in assay [6]; -0.208 in assay [7]; 1.09 with Torsin-1A (Homo sapiens) [8]; -1.8 with Torsin-1A (Homo sapiens) [9]; -0.793 in [10]. In addition, the composite z-score in [12] is -0.101. In addition, the z-score in [2] was 0.473 (inactive); in assay [3] it was 1.43 (inactive); in assay [4], 0.455 (inactive); in assay [5], 0.792 (inactive); in [11] it was -0.683 (inactive); in assay [13] it was 0.813 (inactive). In addition, the z-score was 0.531 (inactive) in [14]; 0.268 (inactive) in assay [15]; 0.55 (inactive) in assay [16]; -0.376 in assay [17]; 1.17 (inactive) in [18]; 0.99 (inactive) in assay [19]. Moreover, the z-score in [20] came out at 1.38.

For the compound `CCOC(=O)C[C@H]1[C@H](OC(=O)c2ccccc2-c2ccccc2)[C@@H](NC(=O)CC(C)C)c2cc(OCCCO)ccc2N1C(=O)c1ccccc1`, the composite z-score was 0.167 in [1]; -0.31 in [6]; -0.0178 in [7]; -0.278 with Torsin-1A (Homo sapiens) [8]; -0.161 in the assay with Torsin-1A (Homo sapiens) [9]; 1.51 in assay [10]. The compound also showed a composite z-score in [12] of 0.0816. The z-score in [2] is -0.715 (inactive); in assay [3], -0.829 (inactive); in assay [4] it was 1.94 (inactive); in [5], -0.103 (inactive); in assay [11], 0.822 (inactive); in assay [13], 0.0883 (inactive). The z-score is -1.7 (inactive) in assay [14]; -1.27 (inactive) in assay [15]; -2.84 (inactive) in assay [16]; 1.47 in assay [17]; 0.924 (inactive) in [18]; 0.899 (inactive) in [19]. For the same compound, the z-score in assay [20] was -1.19.

Regarding `O=C1NC(=O)C2C1C=CC(C(O)c1ccc(F)cc1)N2Nc1ccc(Cl)cc1Cl` (stereo not given), the composite z-score is -0.166 in [1]; -0.346 in [6]; -0.0645 in assay [7]; -0.556 with Torsin-1A (Homo sapiens) [8]; -0.348 in the assay with Torsin-1A (Homo sapiens) [9]; -0.354 in [10]. Moreover, in assay [12], the composite z-score is -0.017. Further, the z-score in assay [2] was -1.79 (inactive); in assay [3], -0.762 (inactive); in assay [4], 0.0535 (inactive); in assay [5], -0.207 (inactive); in [11] it was -1.89 (inactive); in assay [13], 3.43 (inactive). Besides, the z-score was 0.615 (inactive) in assay [14]; -0.695 (inactive) in [15]; 1.22 (inactive) in assay [16]; 0.0765 in assay [17]; -0.018 (inactive) in [18]; -5.68 (inactive) in assay [19]. Also, in assay [20], the z-score is -3.23.

`CCCCN1CC=CC23O[C@@H]4/C=C\CCCOC(=O)C4[C@H]2C(=O)N(CCCCCCO)[C@@H]3C1=O` (stereo not given in full): the composite z-score was -0.525 in [1]; -0.654 in [6]; -0.154 in assay [7]; -1.63 with Torsin-1A (Homo sapiens) [8]; -1.49 in the assay with Torsin-1A (Homo sapiens) [9]; 0.145 in assay [10]. Moreover, in assay [12], the composite z-score is 0.0927. Further, the z-score in assay [2] is 0.121 (inactive); in assay [3] it was -1.2 (inactive); in [4], 0.475 (inactive); in assay [5], -0.34 (inactive); in assay [11] it was 2.36 (inactive); in assay [13] it was 1.81 (inactive). Also, the z-score in assay [14] is -0.88 (inactive); in assay [15] it was -0.75 (inactive); in [16], -0.945 (inactive); in assay [17], 3.08; in [18], 0.873 (inactive); in [19], 0.0146 (inactive). The z-score in [20] was determined as 1.84.

As to `CCCCCN1CC=CC23O[C@@H]4/C=C\CCCOC(=O)C4[C@H]2C(=O)N(CCO)[C@@H]3C1=O` (stereo not given in full), the composite z-score was -0.243 in assay [1]; -0.666 in assay [6]; -0.183 in assay [7]; 0.642 with Torsin-1A (Homo sapiens) [8]; 1.58 in the assay with Torsin-1A (Homo sapiens) [9]; 0.0256 in assay [10]. Also, the composite z-score in [12] was -0.103. In addition, the z-score in assay [2] was -2.03 (inactive); in assay [3] it was -2.97 (inactive); in assay [4], -1.98 (inactive); in assay [5], -0.508 (inactive); in assay [11], 3.1 (inactive); in [13], 0.592 (inactive). Further, the z-score in [14] was 0.177 (inactive); in assay [15], -0.608 (inactive); in assay [16], -0.776 (inactive); in assay [17], 1.48; in assay [18], 0.88 (inactive); in [19], 0.261 (inactive). For the same compound, the z-score in [20] turned out to be 2.19.

Take `CCN1C(=O)C2CC(=O)C3C(CN(S(=O)(=O)c4ccc(C)cc4)C3c3ccc(C)cc3)C2C1=O` (stereo not given): the composite z-score was 0.235 in assay [1]; 0.851 in assay [6]; -0.0471 in assay [7]; 0.364 in the assay with Torsin-1A (Homo sapiens) [8]; 0.915 with Torsin-1A (Homo sapiens) [9]; 0.184 in assay [10]. The compound also gave a composite z-score in assay [12] of -0.0967. Further, the z-score is -1.49 (inactive) in assay [2]; 1.03 (inactive) in assay [3]; -0.676 (inactive) in assay [4]; -0.202 (inactive) in assay [5]; 0.344 (inactive) in assay [11]; 1.04 (inactive) in assay [13]. The z-score in assay [14] is 0.804 (inactive); in assay [15] it was 0.135 (inactive); in [16], 0.609 (inactive); in assay [17] it was -0.0511; in assay [18] it was -0.374 (inactive); in assay [19], -0.0929 (inactive). Moreover, in [20], the z-score was -0.525.
